Screening results: PubChem, National Center for Advancing Translational Sciences (NCATS)
Shiga inhibitor = blocks Shiga toxin action in Vero cells. Vero cells, Shiga toxin protein synthesis inhibition reporter. inhibition, % at 38.7 µM. 290,000 tested, 9.2% active; in the data active = inhibition mostly above about 28%, no sharp cut-off; inactive = mostly below about 43%
Pf growth 48h = P. falciparum growth inhibition at 48 hours (one generation) | P. falciparum luciferase growth in erythrocytes, 48 h | Potency, µM (titrated, usually from 28.7 µM), usual class: inhibitors | 310,000 tested, 5.9% active; active = well fitted inhibition curve with a large enough effect; inconclusive = small, poorly fitted or top-dose-only effect, or another doubt; inactive = no such curve, though single readings can be large or run the other way
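Luciferase-expressing parasites in RBCs, 2% Hct / 0.1% parasitemia final; RPMI 1640 + 0.5% Albumax; 37 C, 5% CO2, one generation; luminescence read-out, lower signal = inhibition.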
SARS PLpro yeast = inhibitors of SARS-CoV papain-like protease in yeast; 330,000 tested, 0.19% active; AID 485353; S. cerevisiae expressing SARS-CoV PLpro, growth rescue; Potency, µM (doses to about 32.9 µM), actives largely listed as activators; also: nearly all actives have a fitted effect of over 55% in size
Pf growth 96h = P. falciparum growth inhibition at 96 hour, primary screen for plastid delayed-death inhibitors. P. falciparum luciferase reporter growth, 96 h. AID 504834. 320,000 tested, 6.9% active. Potency, µM (top dose mostly 28.7 µM), actives largely listed as inhibitors; active = well fitted inhibition curve with a large enough effect; inconclusive = small, poorly fitted or top-dose-only effect, or another doubt; inactive = no such curve, though single readings can be large or run the other way
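Compounds incubated with erythrocytes infected by luciferase-expressing P. falciparum (2% hematocrit, 0.05% parasitemia final) for 96 hours, 37 C in 5% CO2. Growth inhibition scored as decreased luciferase luminescence.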
Cycloheximide cs = counter-screen hit for Shiga toxin inhibitors, cycloheximide; cell reporter, cycloheximide protein synthesis inhibition counterscreen; max response, %; 300,000 tested, 12% active; AID 2314; in the data active = max response mostly above about 13%, no sharp cut-off; inactive = mostly below about 14%; also: read at 38.3 µM for the half of the compounds with a filed dose
NS1 function inh = blocks influenza NS1 protein function | Potency, µM (series often up to 46.1 µM) | 270,000 tested, 0.4% active | AID 2326; also: actives are rising curves; nearly all actives have a fitted effect of over 50% in size
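A cell-based growth assay was used: compounds that relieve NS1-induced slow growth of budding yeast raise OD600. Assay medium was yeast nitrogen base with ammonium sulphate and -URA supplement, pH 6.0, with 2% galactose.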
Of the large screens only hits and unclear results are named; the others gave an inactive call. Compounds with a hit are over-represented: about 21% of the library has one in this group of screens. Unless noted, calls follow the shape of the full dose curve.

Cc1ccc(-c2nc(CS(=O)CC(=O)NCCCN3CC(C)CC(C)C3)c(C)o2)cc1 (centres undefined)	Pf growth 96h inconclusive, NS1 function inh inconclusive (no result: Pf growth 48h)
C=C(C)CNC(=S)NNC(=O)CCn1c2ccc(Cl)cc2c2cc(Cl)ccc21	Pf growth 48h 2.3µM, SARS PLpro yeast inconclusive
Cc1cc(C)n(-c2nc(N(C)C)nc(N(C)C)n2)n1	Pf growth 48h inconclusive
Nc1nc(NCc2ccccc2)nc(Nc2cccc(F)c2)c1[N+](=O)[O-]	none
CC(Oc1ccccc1)C(=O)Nc1ccc(F)c(S(=O)(=O)N2CCOCC2)c1 (centres undefined)	Pf growth 96h inconclusive (no result: Shiga inhibitor, Cycloheximide cs, NS1 function inh)
Cc1ccc(C)n1-c1ccc(-c2ccn[nH]2)cc1	Shiga inhibitor 71, Pf growth 48h inconclusive, Pf growth 96h inconclusive, Cycloheximide cs 36 (no result: NS1 function inh)
Cc1ccc(CNC(=O)CN2C(=O)NC(C)(c3cccc(Br)c3)C2=O)cc1 (centres undefined)	Pf growth 96h inconclusive
COC(=O)c1cc2c(s1)-c1ccc(OC)cc1CC2	Shiga inhibitor 115, Cycloheximide cs 55
COc1ccc2c(c1)CCc1c(C(=O)N3CCCc4ccccc43)noc1-2	Pf growth 48h 6.6µM, Cycloheximide cs 27
O=C(Cc1ccc(S(=O)(=O)N2CCOCC2)s1)NC1CCCCC1	Pf growth 48h inconclusive, Pf growth 96h inconclusive (no result: Shiga inhibitor, Cycloheximide cs, NS1 function inh)
Cn1c(=O)n(CCc2ccccc2)c(=O)c2c1nc1n2CCCN1CCc1ccccc1	Pf growth 48h 9.3µM (no result: Pf growth 96h)
CCN(CC)C(=O)c1[nH]cnc1C(=O)N[C@H](C)c1ccccc1	none (no result: Shiga inhibitor, Cycloheximide cs, NS1 function inh)
O=C(Nc1ccccc1)OCCCc1ccccc1	Shiga inhibitor 133, Cycloheximide cs 50 (no result: NS1 function inh)
COc1ccc(S(=O)(=O)N2CCN(c3cc(-c4ccccc4)nc4ncnn34)CC2)cc1	none
Cc1cc(C(=O)N2CCCc3ccccc32)ccc1[N+](=O)[O-]	none
CC1=Nc2ccc3ccccc3c2C1(C)C	none (no result: NS1 function inh)
CCN(CC)CCOc1ccc2nc(N(C)C)sc2c1	Cycloheximide cs 27, NS1 function inh inconclusive
COc1cc2c(cc1OC)C(=O)C(CC1CCN(Cc3ccccc3)CC1)C2 (centres undefined)	Pf growth 48h inconclusive, Pf growth 96h 9.53µM (no result: NS1 function inh)
CC[C@H](C)[C@H](NC(=O)[C@H](CO)NC(=O)[C@H](CC(C)C)NC(=O)[C@H](CO)NC(=O)[C@@H]1CCCN1C(=O)[C@H](CC(N)=O)NC(=O)[C@@H](N)CC(=O)O)C(=O)N[C@@H](CC(=O)O)C(=O)N[C@@H](CC(C)C)C(=O)N[C@H](C(=O)N[C@@H](Cc1ccccc1)C(=O)N[C@@H](Cc1cnc[nH]1)C(=O)N[C@@H](CC(C)C)C(=O)N[C@@H](CC(C)C)C(=O)N[C@@H](CCCNC(=N)N)C(=O)N[C@H](C(=O)N[C@@H](CC(C)C)C(=O)N[C@@H](CC(C)C)C(=O)N[C@@H](CCC(=O)O)C(=O)N[C@@H](CC(C)C)C(=O)N[C@@H](C)C(=O)N[C@@H](CCCNC(=N)N)C(=O)N[C@H](C(=O)N[C@@H](CCC(N)=O)C(=O)N[C@@H](CO)C(=O)N[C@@H](CCC(N)=O)C(=O)N[C@@H](CCCNC(=N)N)C(=O)N[C@@H](CCC(=O)O)C(=O)N[C@@H](CCCNC(=N)N)C(=O)N[C@@H](C)C(=O)N[C@@H](CCC(=O)O)C(=O)N[C@@H](CCC(N)=O)C(=O)N[C@@H](CC(N)=O)C(=O)N[C@@H](CCCNC(=N)N)C(=O)N[C@H](C(=O)N[C@H](C(=O)N[C@@H](Cc1ccccc1)C(=O)N[C@@H](CC(=O)O)C(=O)N[C@@H](CO)C(=O)N[C@H](C(N)=O)C(C)C)[C@@H](C)CC)[C@@H](C)CC)[C@@H](C)O)[C@@H](C)O)[C@@H](C)O	Shiga inhibitor 16.7 (no result: Pf growth 48h, SARS PLpro yeast, Pf growth 96h, NS1 function inh)
CCC(C)(C)C1CCC(=NNc2nc3ccccc3[nH]2)CC1 (centres undefined)	Shiga inhibitor 80.6, Pf growth 48h 10.4µM, Pf growth 96h 10.4µM, Cycloheximide cs 36.5
Cn1nc(C(=O)NCc2ccccc2CN2CCCC2)c2ccccc2c1=O	Pf growth 48h inconclusive, Pf growth 96h 15µM (no result: Shiga inhibitor, Cycloheximide cs, NS1 function inh)
O=C(Nc1nc2ccccc2[nH]1)c1ccccc1[N+](=O)[O-]	Shiga inhibitor 51, Cycloheximide cs 35 (no result: NS1 function inh)
Cc1ccc(S(=O)(=O)N(Cc2cc3cc4c(cc3[nH]c2=O)OCCO4)CC2CCCO2)cc1 (centres undefined)	none
C/C=C(\C)C(=O)O[C@H](c1cc2ccc(=O)oc2cc1OC)[C@@H](O)C(C)(C)O	none (no result: Shiga inhibitor, Cycloheximide cs, NS1 function inh)
Cc1oc(-c2ccccc2F)nc1CS(=O)CC(=O)NC1CCCCC1 (centres undefined)	none
COc1ccc2ncc(OC(C)=O)cc2c1	Cycloheximide cs 14.0
COc1ccc(S(=O)(=O)N2CCCc3ccccc32)cc1OC	Shiga inhibitor 55.5, Pf growth 48h 11.7µM, Cycloheximide cs 32.9
CC1CCCC(C)N1CCCNC(=O)c1nn(C)c2c1CSc1ccccc1-2 (centres undefined)	Pf growth 48h inconclusive, Pf growth 96h inconclusive
O=C(NCC(=O)N1CCN(c2ccc(C(F)(F)F)cn2)CC1)c1ccc(Br)o1	Pf growth 48h inconclusive, Pf growth 96h inconclusive (no result: Shiga inhibitor, Cycloheximide cs, NS1 function inh)
COc1cc(C)c(Br)cc1S(=O)(=O)NCCN1CCOCC1	none
CC1CCCCC1NC(=O)CN1C(=O)CSc2cc(S(=O)(=O)N3CCCCCC3)ccc21 (centres undefined)	Pf growth 48h inconclusive, Pf growth 96h inconclusive
S=C(Nc1ccccc1)Nc1cccc(Br)c1	none
Cc1c(NS(=O)(=O)c2cc(C(=O)NCC3CCCO3)cc(Cl)c2Cl)c(=O)n(-c2ccccc2)n1C (centres undefined)	none (no result: Shiga inhibitor, Cycloheximide cs, NS1 function inh)
Cc1ccccc1Cn1cc(NC(=O)CSc2nc3c(c(C(F)(F)F)n2)CCc2ccccc2-3)cn1	Pf growth 48h inconclusive, Pf growth 96h inconclusive
Cc1cc(C(=O)Cn2nnc3ccccc3c2=O)c(C)n1-c1c(C)n(C)n(-c2ccccc2)c1=O	none
CCc1ccc(CN(C(=O)COc2c(C)cccc2C)C2CCS(=O)(=O)C2)cc1 (centres undefined)	Pf growth 48h inconclusive, Pf growth 96h inconclusive
Cc1cccc2c(=O)c(Br)c(C)n(Cc3ccccc3)c12	Pf growth 48h inconclusive
COc1ccc(OCc2cccc(C(=O)Nc3cc(C)on3)c2)cc1	Shiga inhibitor active, Cycloheximide cs 91
COc1ccc(/C=C/C(=O)C2CC2)cc1COc1cccc(C)c1C	Pf growth 48h inconclusive, Pf growth 96h inconclusive
O=C(CSc1nnc(C2CCCCC2)n1Cc1ccccc1)NCc1ccco1	Cycloheximide cs 15.8 (no result: Pf growth 96h)
CCCn1c2ccccc2c2nnc(SCc3[nH]c(=O)[nH]c3C(=O)CCCCC(=O)OCC)nc21	Pf growth 48h inconclusive, Pf growth 96h 10.4µM
Nc1cccc(C(=O)OCC(=O)NC2CCCc3ccccc32)c1 (centres undefined)	Pf growth 48h 11.7µM (no result: NS1 function inh)
CNC(=O)/C(C#N)=C/c1ccc(-c2ccccc2[N+](=O)[O-])o1	Cycloheximide cs 36
O=C(COc1ccccc1[N+](=O)[O-])N1CCCc2ccccc21	Pf growth 48h inconclusive, Cycloheximide cs 17
CCOC(=O)c1ccc(NC(=O)CCn2nnc3ccccc32)cc1	Pf growth 96h inconclusive, Cycloheximide cs 12.3
CCNC(=S)N1CCC(c2nc3ccccc3s2)CC1	none
CCOc1ccc(-c2nc(CSCC(=O)N3CCN(C(=O)c4ccco4)CC3)c(C)o2)cc1	Shiga inhibitor 93.9, Pf growth 96h inconclusive, Cycloheximide cs 24.9 (no result: Pf growth 48h)
CC(C)(C)C#CC(CCc1ccccc1)OS(N)(=O)=O (centres undefined)	Pf growth 48h inconclusive, Pf growth 96h inconclusive, Cycloheximide cs 12
CC(=O)c1ccc(N2Cc3ccccc3C3(CCOCC3)C2=N)cc1	Cycloheximide cs 28
Cc1ccc(NC(=O)c2ccc(NCCCN3CCOCC3)c([N+](=O)[O-])c2)cc1Cl	Pf growth 48h 2.33µM
COc1ccc(N2CCN(C(=O)CNC(=O)c3nn(-c4ccc(OC)cc4)c(=O)c4ccccc34)CC2)cc1	Pf growth 96h 15µM
Cc1nn(Cc2ccccc2Cl)c(C)c1NC(=O)c1noc2c1CCCCC2	Cycloheximide cs 21
COC(=O)c1cccc(C(=O)Nc2ccc(C)cc2Br)n1	Shiga inhibitor 65, Cycloheximide cs 38
COc1ccc(C2CCCN2CC(O)COc2ccccc2C(C)C)cc1 (centres undefined)	Pf growth 48h 12µM, Pf growth 96h 13µM
CC(C)(C)NC(=O)c1ccc2nccnc2c1	none (no result: Pf growth 96h)
Cn1ncnc2c(=O)n(C)c(=O)nc1-2	Pf growth 48h 0.93µM
CCN(CC(O)COCc1ccc(Cl)cc1)C1CCCCC1 (centres undefined)	Pf growth 48h 10.4µM, Pf growth 96h inconclusive
CCOc1nc(-c2ccccc2)ccc1-c1noc(-c2ccco2)n1	Pf growth 48h inconclusive
O=C1C2CC=CCC2C(=O)N1Cc1nnc(-c2ccccc2Br)o1 (centres undefined)	Shiga inhibitor 68, Cycloheximide cs 26
Cc1ccc(OCc2cc(C(=O)NC(C)Cc3cccc(C)n3)no2)cn1 (centres undefined)	none
Cc1ccc2nc3c(cc(S(=O)(=O)c4ccccc4)c(=N)n3Cc3ccco3)c(=O)n2c1	Shiga inhibitor 39, Cycloheximide cs 33
